# Source: PubChem BioAssay
# VACV mCherry inh: qHTS for Stage-Specific Inhibitors of Vaccinia Orthopoxvirus: mCherry Reporter Primary qHTS; Vaccinia virus mCherry reporter infection, fluorescence; Potency, µM (series often up to 36.5 µM), most hits filed as inhibitors; hit rate 0.63% among 310,000; calls by dose curve; tested in A549 cells; further: nearly all actives have a fitted effect of over 35% in size
# Lassa entry inh: qHTS for Inhibitors of binding or entry into cells for Lassa Virus. Lassa virus pseudotype entry inhibition, cell reporter. Potency, µM (series often up to 37.9 µM), hits mostly inhibitors. hit rate 1.2% among 300,000; calls by dose curve; tested in HEK293 cells; further: nearly all actives have a fitted effect of over 50% in size
# Vaccinia Venus: qHTS for Stage-Specific Inhibitors of Vaccinia Orthopoxvirus: Venus Reporter Primary qHTS | AID 720580, 2013 | Vaccinia virus Venus reporter expression, fluorescence | Potency, µM (top dose mostly 36.5 µM), most hits filed as inhibitors | hit rate 0.46% among 330,000; calls by dose curve; tested in A549 cells; further: nearly all actives have a fitted effect of over 30% in size
# MARV entry inh: qHTS for inhibitors of binding or entry into cells for Marburg Virus; Potency, µM (series often up to 37.8 µM), hits mostly inhibitors; AID 540276, 2011; hit rate 1.8% among 300,000; Marburg virus pseudotyped entry inhibition, cell reporter; calls by dose curve; tested in HEK293 cells
# Cycloheximide cs: Cycloheximide Counterscreen for Small Molecule Inhibitors of Shiga Toxin; hit rate 12% among 300,000; max response, %; AID 2314, 2010; cell reporter, cycloheximide protein synthesis inhibition counterscreen; in the data active means max response mostly above about 13%, no sharp cut-off; inactive means mostly below about 14%; further: read at 38.3 µM for the half of the compounds with a filed dose
# Shiga inhibitor: A qHTS for Small Molecule Inhibitors of Shiga Toxin; Vero cells, Shiga toxin protein synthesis inhibition reporter; inhibition, % at 38.7 µM; hit rate 9.2% among 290,000; in the data active means inhibition mostly above about 28%, no sharp cut-off; inactive means mostly below about 43%
# A number is an active result; i = inactive; ? = inconclusive; nt = no result given; + = active, no number; [ ] = another dose, or the depositor's remark. Shown is part of a subset that was picked to be rich in hits.
SMILES,VACV mCherry inh,Lassa entry inh,Vaccinia Venus,MARV entry inh,Cycloheximide cs,Shiga inhibitor
CCc1cccc(C)c1NC(=O)CSc1nnc(CC)n2c1cc1occc12,i,i,i,nt,nt,nt
N/C(=N\OCc1ccccc1)c1nonc1N,nt,nt,nt,nt,55,99
CCOc1ccc(NC(=O)c2cc3cc4ccc(OC)cc4nc3o2)cc1,i,i,i,?,i,i
CCN1CCCC1CNC(=O)c1cnn(-c2nccc(-c3cc(OC)ccc3OC)n2)c1C (stereo not drawn),i,nt,i,nt,nt,nt
COC(=O)[C@@H]1[C@@H](c2ccccc2)[C@H]2C(=O)c3c(OC)cc(OC)cc3O[C@@]12c1ccc(OC)cc1,nt,nt,nt,i,nt,nt
O=C(Cn1nc(-c2ccccc2)nc(Cc2ccccc2)c1=O)Nc1ccccc1,i,i,i,nt,nt,nt
C[C@]12C=CC(=O)C=C1CCC1C2=CC[C@]2(C)[C@@H](C(=O)CN3CCN(c4cc(N5CCCC5)nc(N5CCCC5)n4)CC3)CC[C@@H]12 (stereo partly drawn),nt,nt,nt,5.6µM,nt,nt
CC(=O)Nc1ccc(SCc2ncc(-c3ccccc3)o2)cc1,i,i,i,?,44,90
Cc1ccccc1Nc1nn2c(=O)c3ccccc3nc2s1,nt,i,nt,?,i,i
COc1cccc(-c2nnc(SCC(=O)Nc3cc(C)on3)o2)c1,?,i,i,i,24.5,i
Cc1nn(-c2nc(-c3ccc(F)cc3)cc(C(F)(F)F)n2)c(C)c1Br,i,i,i,i,nt,nt
O=C1CCCN1CCC(=O)N1CCCC(CO)(Cc2ccccc2)C1 (stereo not drawn),i,i,i,?,55,74
N#C/C(=C/C=C/c1ccccc1)C(=O)Nc1ccccc1,nt,?,nt,2.9µM,i,i
O=C(CSc1nnc(CNc2ccc(F)cc2)o1)c1ccccc1,i,i,i,i,21.5,i
C/C(=N\NS(=O)(=O)c1ccc(C)c([N+](=O)[O-])c1)c1ccc2c(c1)OCO2,nt,nt,nt,nt,27,i
O=C(N[C@@H](Cc1ccccc1)C(=O)CCl)OCc1ccccc1,10µM,3.26µM,10µM,16.4µM,nt,nt
O=C(CN1C(=O)NC2(CCCC2)C1=O)NCc1cccc(Cl)c1,i,i,i,i,nt,nt
CCn1c(C)cc(C=C2C(=O)c3ccccc3C2=O)c1C,i,?,i,13µM,62,82
O=C(CC(Nc1ccccc1)C(=O)O)c1ccccc1 (stereo not drawn),i,?,i,i,37,139
Nc1cnnc(N/N=C\c2ccccc2)c1Cl,i,i,i,?,nt,nt
O=C1CCCc2nc(N3CCc4ccccc43)ncc21,nt,?,nt,?,37.5,93.9
COc1ccc(S(=O)(=O)N(C)CC(=O)Nc2ccc3c(c2)OCO3)cc1OC,i,i,i,i,7.8,i
CC1CC(=O)c2c(cc3c(-c4c(O)cc(O)c5c(O)c6c(cc45)OC(C)CC6=O)c(O)cc(O)c3c2O)O1 (stereo not drawn),10µM,nt,14µM,nt,i,i
CC(=O)Nc1ccc(NC(=O)c2oc3cc(C)c(C)cc3c2C)cc1,?,nt,?,nt,i,i
CCCn1c(/N=C/c2c[nH]c3ccccc23)nc2ccccc21,i,i,i,i,42,i
SMILES,VACV mCherry inh,Lassa entry inh,Vaccinia Venus,MARV entry inh,Cycloheximide cs,Shiga inhibitor
Cc1ccc(CN2C3CCCC2CC(NC(=O)c2ccc(F)cc2)C3)cc1 (stereo not drawn),i,i,i,7.08µM,i,i
CCN1C(=O)[C@H]2[C@H]3[C@H](O)[C@H](O)C/C(=N/NC(=O)OCc4ccccc4)[C@@H]3CC[C@@H]2C1=O,nt,nt,nt,i,nt,nt
CCc1ccc(N2C(=O)Nc3ccc(Br)cc3C2(O)C(=O)NCCN(C)C)cc1 (stereo not drawn),i,i,i,?,i,i
CN1CCC(=NNC(=O)CN(c2ccccc2)S(=O)(=O)c2ccccc2)CC1,i,i,i,i,i,i
CCC(CC)COC(=O)C(C#N)c1nc2ccccc2nc1N1CCN(CC)CC1 (stereo not drawn),nt,?,nt,5.17µM,i,i
Cc1ccc(NC(=O)CN(C)C(=O)CSc2nnc(NC(C)C)s2)cc1,i,i,i,i,nt,nt
CCOc1ccccc1Nc1nc(-c2sc(NC(=O)c3ccc([N+](=O)[O-])cc3)nc2C)cs1,nt,nt,nt,nt,i,i
CCN1C(=O)/C(=C2\C=Cc3cc(C)ccc3N2CC)OC1=S,nt,i,i,i,i,i
O=C(CC(C(=O)O)c1cccc(Cl)c1)c1ccccc1 (stereo not drawn),nt,nt,nt,nt,i,i
O=S(=O)(Nc1ccc(F)c(Cl)c1)c1ccc(Br)s1,i[7.34 µM],i,i[7.34 µM],i,nt,nt
NC(=O)CSc1nnc(NC(=O)C23CC4CC(CC(C4)C2)C3)s1,nt,nt,nt,nt,36,i
Cc1ccc(NC(=O)/C(C#N)=C/c2cn(CC(=O)NCc3ccco3)c3ccccc23)cc1C,i,i,i,i,i,i
CC(C)(C)C1CCc2c(sc(NC(=O)c3cccs3)c2C(N)=O)C1 (stereo not drawn),i,i,i,i,32,63
O=C(c1cc(-c2ccco2)on1)N1CCN(c2ccccc2)CC1,i,nt,i,nt,i,i
CN1C(=O)CSc2ccc(NC(=O)Nc3ccccn3)cc21,i,?,i,?,50.4,i
O=C(CCC(=O)Nc1nnc(C2CCCCC2)s1)NCc1cccs1,i,i,i,i,i,i
Clc1ccc(N2COC3c4cccc5cccc(c45)C32)cc1 (stereo not drawn),nt,i,nt,i,i,49
O=c1c2cc(N3CCOCC3)ccc2[nH]c(=S)n1Cc1ccc(Cl)cc1,i,?,i,i,76,40
CCC(CC)C(=O)Nc1ccc(Sc2ccc([N+](=O)[O-])cc2)cc1,nt,i,nt,i,i,i
COC(=O)c1ccc(C2=NOC(C)(c3nnc(Cc4ccccc4)o3)C2)cc1 (stereo not drawn),i,nt,i,nt,nt,nt
NC(=S)N/N=C/c1ccccc1O,nt,nt,nt,nt,i,i
CCOC(=O)Cc1c(C)nc2c(-c3ccc(Cl)cc3)cnn2c1C,i,i,i,i,i,48.6
CCOc1ccc(CN2CCSCC2)cc1,i,i,i,i,i,i
COc1ccc(-n2c(=O)c3c4c(sc3n(CC(=O)C(C)(C)C)c2=O)CCCC4)c(OC)c1,i,i,i,i,nt,nt
Fc1ccc(-n2nnc(-c3ccccc3Cl)n2)cc1,i,i,i,i,i,i
Cc1oc(C(=O)O)cc1CSCc1ccoc1C(=O)O,nt,i,i,i,i,i
CC1(c2ccccc2)CC(C)(C)N(C(=O)C2CCCO2)c2ccccc21 (stereo not drawn),i,i,i,18.3µM,i,i
O=C(CCCCn1c(=O)c2ccccc2n(Cc2ccccc2Cl)c1=O)NCCc1ccccc1,i,i,i,i,nt,nt
